Reference: PubChem BioAssay AID1159580 (chemical genetic matrix, 2015)
Values joined by “and” are separate entries in the source; they are usually repeats but may differ in a detail not shown here. Identical values can stand only once. Among all 5,500 compounds or so, about 2,000 (36%) were called active. About 18% were inconclusive and are not listed. Rule as the data show it: active = normalized growth mostly below about 0.91 (no sharp cut-off); inconclusive = no clear call, values can overlap the other calls; inactive = mostly above about 0.92. Some of the results follow.

Experiment: chemical genetic growth profiling, strain panel (AID 1159580);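 also: tested at 20 µM; growth read once vehicle control cultures reached saturation at 30 °C; 1 = growth at the plate median or of vehicle wells; lower values mean less growth of the strain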
Details: S. cerevisiae deletion strains, growth OD

Measured: normalized growth

COc1ccc(-c2cc(=O)c3c(O)cc(O[C@@H]4O[C@H](CO[C@H]5O[C@H](C)[C@@H](O)[C@H](O)[C@@H]5O)[C@@H](O)[C@H](O)[C@H]4O)cc3o2)cc1O
inactive: locus YAL021C, strain ccr4, hits give low values 1.01 | locus YAL026C, strain drs2, hits give low values 1.05 | locus YAL030W, strain snc1, hits give low values 1.02 | locus YBL061C, strain skt5, hits give low values 1.02 | locus YBR009C, strain hhf1, hits give low values 1.01 | locus YBR021W, strain FUR4, hits give low values 1.03 | locus YBR023C, strain chs3, hits give low values 1.01 | locus YBR171W, strain sec66, hits give low values 1.02 | locus YBR229C, strain ROT2, hits give low values 0.994 | locus YBR231C, strain swc5, hits give low values 1.02 | locus YBR279W, strain paf1, hits give low values 1.01 | locus YCL011C, strain gbp2, hits give low values 1.01 | locus YCL016C, strain dcc1, hits give low values 1.02 | locus YCL029C, strain bik1, hits give low values 0.986 | locus YCL061C, strain MRC1, hits give low values 1.01 | locus YCL069W, strain vba3, hits give low values 1.03 | locus YCR088W, strain abp1, hits give low values 1.01 | locus YDL005C, strain med2, hits give low values 1.02 | locus YDL035C, strain GPR1, hits give low values 0.983 | locus YDL040C, strain nat1, hits give low values 1 | locus YDL074C, strain BRE1, hits give low values 1.02 | locus YDL101C, strain DUN1, hits give low values 0.995 | locus YDL185W, strain tfp1, hits give low values 0.969 | locus YDL192W, strain arf1, hits give low values 0.985 | locus YDR001C, strain nth1, hits give low values 1.01 | locus YDR069C, strain doa4, hits give low values 1.02 | locus YDR101C, strain arx1, hits give low values 1 | locus YDR137W, strain rgp1, hits give low values 1.03 | locus YDR150W, strain NUM1, hits give low values 0.99 | locus YDR159W, strain sac3, hits give low values 1.02 | locus YDR162C, strain NBP2, hits give low values 0.972 | locus YDR195W, strain ref2 1.04 | locus YDR297W, strain sur2, hits give low values 1.01 | locus YDR318W, strain mcm21, hits give low values 1 | locus YDR334W, strain swr1, hits give low values 1.02 | locus YDR335W, strain msn5, hits give low values 1.01 | locus YDR388W, hits give low values 0.991 | locus YDR392W, strain spt3, hits give low values 0.987 | locus YDR502C, strain sam2, hits give low values 0.993 | locus YEL003W, strain gim4, hits give low values 1.02 | locus YEL037C, strain rad23, hits give low values 1.01 | locus YEL061C, strain CIN8 (second series), hits give low values 1.03 | locus YEL061C, strain CIN8, hits give low values 0.997 | locus YER015W, strain faa2, hits give low values 1.01 | locus YER016W, strain bim1, hits give low values 1.02 | locus YER110C, hits give low values 0.979 | locus YER111C, strain swi4, hits give low values 1 | locus YER155C, strain BEM2 (second series), hits give low values 1 | locus YER155C, strain BEM2, hits give low values 0.995 | locus YER167W, strain BCK2, hits give low values 0.981 | locus YFR010W, strain ubp6, hits give low values 1.02 | locus YGL078C, strain dbp3, hits give low values 1 | locus YGL086W, strain mad1, hits give low values 1.01 | locus YGL167C, strain pmr1, hits give low values 1.01 | locus YGL173C, strain kem1, hits give low values 1.04 | locus YGL227W, strain vid30, hits give low values 1.01 | locus YGL240W, strain doc1, hits give low values 1.04 | locus YGL248W, strain PDE1, hits give low values 0.999 | locus YGL253W, strain hxk2, hits give low values 1 | locus YGR078C, strain PAC10, hits give low values 1.01 | locus YGR135W, strain pre9, hits give low values 0.956 | locus YGR252W, strain gcn5, hits give low values 1.04 | locus YHR013C, strain ard1, hits give low values 1.02 | locus YHR027C, strain rpn1, hits give low values 1.02 | locus YHR030C, strain SLT2, hits give low values 0.985 and 1 | locus YHR079C, strain IRE1 (second series), hits give low values 0.991 | locus YHR079C, strain IRE1, hits give low values 0.996 | locus YHR094C, strain hxt1, hits give low values 0.977 | locus YHR129C, strain ARP1, hits give low values 0.988 | locus YHR142W, strain chs7, hits give low values 0.978 | locus YHR200W, strain rpn10, hits give low values 0.989 | locus YIL066C, strain RNR3, hits give low values 0.994 | locus YIL073C, strain SPO22, hits give low values 0.963 | locus YIL125W, strain kgd1, hits give low values 1.01 | locus YIR030C, strain dcg1, hits give low values 0.985 | locus YJL092W, strain hpr5, hits give low values 1.02 | locus YJL095W, strain BCK1 (second series), hits give low values 1.01 | locus YJL095W, strain BCK1, hits give low values 1.01 and 0.997 | locus YJL115W, strain asf1, hits give low values 1.03 | locus YJL129C, strain trk1, hits give low values 1.03 | locus YJL134W, strain LCB3, hits give low values 0.988 | locus YJL154C, strain vps35, hits give low values 1.02 | locus YJL164C, strain tpk1, hits give low values 1.02 | locus YJL166W, strain qcr8, hits give low values 1.02 | locus YJL168C, strain set2, hits give low values 1 | locus YJL187C, strain SWE1 (second series), hits give low values 1 | locus YJL187C, strain SWE1, hits give low values 1.01 | locus YJR043C, strain POL32, hits give low values 1.02 | locus YJR066W, strain TOR1, hits give low values 0.981
